Results as given in PubChem BioAssay AID449 (The Scripps Research Institute Molecular Screening Center, 2006).
Hit rate of the full screen: of about 56,000 compounds, about 320 (0.57%) were called active.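 The calls were made as follows: active = activation above a cutoff set at the mean activation of all tested compounds plus 3 SD (cut at about 54% in these data); inactive = the rest, inconclusive results apart.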 The entries come from a sample that favours actives as a whole.

Target: Sphingosine 1-phosphate receptor 1 (Homo sapiens) (UniProt P21453)
Experiment: S1P1 agonists and agonism potentiators, primary screen, cell-based, primary and confirmation screens, CRE-bla reporter (AID 449);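 also: forskolin at 4 µM as EC80 and the EC20 agonist is SEW2871; 100% = SEW2871 at its EC100 plus forskolin at EC80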
Details: S1P1 CRE-bla cells, forskolin, beta-lactamase FRET, potentiator mode, at 9.5 µM, stronger effect = higher value, 100% = saturating reference agonist, 0% = basal, S1P1 agonist co-added at EC20, 2 nM
[1] = measured here: confirmation screen, triplicate average

Chain of Sphingosine 1-phosphate receptor 1 (Homo sapiens) (P21453 whole entry, looked up): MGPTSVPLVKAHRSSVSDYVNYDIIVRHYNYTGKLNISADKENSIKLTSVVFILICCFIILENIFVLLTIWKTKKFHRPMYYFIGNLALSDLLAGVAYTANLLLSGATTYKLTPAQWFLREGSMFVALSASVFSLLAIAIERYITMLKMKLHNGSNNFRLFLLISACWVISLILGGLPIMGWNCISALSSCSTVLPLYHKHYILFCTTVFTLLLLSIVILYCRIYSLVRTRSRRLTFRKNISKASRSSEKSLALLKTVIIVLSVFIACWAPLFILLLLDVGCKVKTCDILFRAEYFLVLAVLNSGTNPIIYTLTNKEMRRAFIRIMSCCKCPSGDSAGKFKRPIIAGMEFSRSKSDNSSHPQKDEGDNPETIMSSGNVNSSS

Compound | activation | activation [1] [%]
Cc1nnc(SCC(N)=O)n1CC1CCCO1 (stereo unspecified) | -8.7% (inactive) | 
Cc1noc(/C=C/N(C)C)c1S(=O)(=O)N1CCCC(C(=O)NCc2ccco2)C1 (stereo unspecified) | -32.7% (inactive) | 
O=c1c2[nH]c3ccc(Cl)cc3c2ncn1Cc1ccccn1 | -22.3% (inactive) | 
O=C1CCCN1CCCNc1ncnc2c1[nH]c1ccccc12 | 6.8% (inactive) | 
COc1ccc(C(=O)Nc2cccnc2)cc1C(=O)Nc1cccnc1 | 5.6% (inactive) | 
Cn1cc(S(=O)(=O)N2CCC(Cc3ccccc3)CC2)c(=O)n(C)c1=O | -8.3% (inactive) | 
COc1cc(-c2nc(-c3ccncc3)no2)cc(OC)c1OC | -7% (inactive) | 
CCOCC(=O)NCc1ccc2c(c1)cc(C)n2C | -18% (inactive) | 
COc1ccc(CCNC(=O)CN2CCC(n3nnc4cc(F)ccc43)CC2)cc1OC | -19.7% (inactive) | 
CNC(=O)c1c(NC(=O)c2ccc(S(=O)(=O)N3CCOCC3)cc2)sc2c1CCC2 | -19.6% (inactive) | 
CSCCC(NC(=O)c1ccc(=O)n(C)n1)c1nc2ccccc2[nH]1 (stereo unspecified) | -17.6% (inactive) | 
COc1ccc(CCNC(=O)c2ccco2)cc1 | -9.8% (inactive) | 
NC(=O)c1ccsc1NC(=O)c1ccco1 | 1% (inactive) | 
COC(=O)c1cc(C(=O)CSc2nc(C)cc(C)n2)ccc1O | -13.3% (inactive) | 
O=C1c2ccccc2C(O)N1Cc1ccccc1Cl (stereo unspecified) | 15.2% (inactive) | 
COc1ccc(-n2c(C)cc(C(=O)CSc3nnc(-c4cccs4)o3)c2C)cc1 | 114% (active) | 111
Cc1c(C(=O)NCC2CCCO2)sc2nc(-c3ccccc3)cn12 (stereo unspecified) | -17.8% (inactive) | 
COC(=O)c1c(NC(=O)CCN2CCOCC2)sc2c1CCCC2 | -4.7% (inactive) | 
COC(=O)c1sc(NC(=O)c2csc3c2CCCC3)nc1C | 8.7% (inactive) | 
Cc1cc(NC(=O)CN2CCCCC2C)nc2c1c(=O)oc1ccccc12 (stereo unspecified) | -16.9% (inactive) | 
CSc1nnc(CNC(=O)c2ccccc2)n1-c1ccc(F)cc1 | -11.1% (inactive) | 

Compound | activation | activation [1] [%]
COc1cccc(N(CC(=O)Nc2cccc(F)c2)S(C)(=O)=O)c1 | 13.1% (inactive) | 
Nc1nnc(C2CCCC2)s1 | -4.9% (inactive) | 
CCn1c(=O)cc(O)c2ccccc21 | -26.6% (inactive) | 
CCOC(=O)C1CCN(c2ncnc3c2oc2ccc(Br)cc23)CC1 | 3.6% (inactive) | 
Cc1ccc2c(c1)c1ncn(CCC3=CCCCC3)c(=O)c1n2C | -12.4% (inactive) | 
COc1ncnc2sc3c(c12)CCCC3 | -21.1% (inactive) | 
c1csc(-c2cn3c(n2)SCC3)c1 | -25.6% (inactive) | 
COc1ccc(OC)c2c1sc(=NC(=O)CN1C(=O)CCC1=O)n2C | -15.9% (inactive) | 
COC(=O)Cc1c(C)c2ccc(OCC(=O)NCc3ccc4c(c3)OCO4)cc2oc1=O | -1.6% (inactive) | 
O=C(Cn1cnc2c(cnn2-c2ccc(F)cc2)c1=O)NCCc1ccccc1 | -3.5% (inactive) | 
N#Cc1c2c(c(-c3ccccc3)[nH]c1=O)CCCC2 | -28.7% (inactive) | 
O=C(CN1CCOc2ccccc21)N1CCC(Cc2ccccc2)CC1 | 6% (inactive) | 
COc1ccc(-c2noc(-c3cccc(OC)c3OC)n2)cc1OC | 84.3% (active) | 77.6
Cc1ccc(CCn2c3c(c4ccccc42)CN(C)CC3)cn1 | 6.4% (inactive) | 
O=C(CSCc1cccs1)N1CCCC1 | -22.9% (inactive) | 
C=C(C)Cn1c(N2CCCC2)nc2c1c(=O)[nH]c(=O)n2C | -3.8% (inactive) | 
COc1cc(OC)cc(C(=O)Nc2ncc3c(n2)CC(C)(C)CC3=O)c1 | -4.2% (inactive) | 
CCC(CC)c1nnc(NS(=O)(=O)Cc2ccccc2)s1 | -23.9% (inactive) | 
COc1ccc(-n2nc3c(c2NC(=O)Cc2cccc(C)c2)CS(=O)C3)cc1 (stereo unspecified) | -1.3% (inactive) | 
C=CCSc1nnc(Cn2c(=O)sc3ccccc32)n1C | -13.4% (inactive) | 
CCCC(=O)N1c2ccccc2NC2=C(C(=O)CCC2)C1c1ccc(F)cc1 (stereo unspecified) | -9.6% (inactive) | 

Compound | activation | activation [1] [%]
COc1nc(NCc2ccc(Cl)cc2)nc(OC)n1 | -7.3% (inactive) | 
CCOC(=O)C1C(=O)C=C(c2ccc(OC)cc2)CC1c1ccco1 (stereo unspecified) | 91.1% (active) | 86.3
COc1ccc(OC)c(CNC(=O)CCc2nc(-c3cccs3)no2)c1 | 9.5% (inactive) | 
CCOC(=O)CSC1=C(C#N)C(c2sccc2C)CC(=O)N1 (stereo unspecified) | -11.6% (inactive) | 
COc1ccc(C(=O)Nc2nncs2)c(OC)c1 | -24% (inactive) | 
CC12COC3(C(=O)Nc4ccc(Cl)cn4)CC1CCC32C (stereo unspecified) | -10.8% (inactive) | 
Cc1nc2c(c(=O)n1Cc1ccco1)c1nc3ccccc3nc1n2Cc1ccccc1 | 2.5% (inactive) | 
CCN1CCN(Cc2c(O)ccc3c(=O)c(-c4ccc(OC)c(OC)c4)c(C(F)(F)F)oc23)CC1 | -27.2% (inactive) | 
COCCCn1c2nc3ccccc3nc2c2c(=O)n(Cc3ccc(Cl)cc3)c(C)nc21 | 6% (inactive) | 
COc1cccc(C2/C(=C(/O)c3ccc(F)cc3)C(=O)C(=O)N2CCN(C)C)c1 (stereo unspecified) | -5.8% (inactive) | 
O=C(c1cccs1)N1CCCC(c2nc(-c3ccc(F)cc3)no2)C1 (stereo unspecified) | 22.8% (inactive) | 
C=CCOc1nc2c(c(=O)n(C)c(=O)n2C)n1Cc1ccc(Cl)cc1Cl | 2.7% (inactive) | 
COc1ccc(-n2nnc3c(=O)n(CC(=O)N4CCC(Cc5ccccc5)CC4)cnc32)cc1 | 18.2% (inactive) | 
Cc1ccc(C(c2sc3nc(C)nn3c2O)N2CCN(c3ccccc3)CC2)cc1 (stereo unspecified) | -6.2% (inactive) | 
O=C(c1cc(-c2ccc(O)cc2)on1)N1CCCc2ccccc21 | 15.4% (inactive) | 
CCCOC(=O)CC1C(=O)NCCN1Cc1ccc(F)cc1 (stereo unspecified) | -20.1% (inactive) | 
O=c1c(-c2ccc3c(c2)OCCO3)c(C(F)(F)F)oc2cc(O)cc(O)c12 | 84% (active) | 95.4
Cc1cccc(CC(=O)Nc2c3c(nn2-c2cccc(Cl)c2)CS(=O)C3)c1 (stereo unspecified) | 26.1% (inactive) | 
CC(=O)Nc1ccc(S(=O)(=O)N2CCN(C3CCCCCCC3)CC2)cc1 | -11.9% (inactive) | 
Cc1cccc(-c2noc(-c3ccc(F)cc3)n2)c1 | 1% (inactive) | 
